# BAZ2B inh: inhibitors of human BAZ2B bromodomain; 360,000 compounds, 4.4% hits; AID 504333; Potency, µM (titrated, usually from 114 µM), for the others: at the highest dose activity change, negative = inhibition, most hits filed as inhibitors; AlphaScreen BAZ2B-H3K14Ac peptide displacement; Q9UIF8; also: % is scaled to controls: 0 for no effect and ±100 for the full control effect; nearly all actives have a fitted effect of over 60% in size
#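 AlphaScreen displacement of biotin-H3(5-23)K14Ac peptide (50 nM final) from BAZ2B (50 nM final) in PBS pH 7.4, 0.01% Tween-20; complex preformed 30 min RT, then compounds (top 110 uM) 30 min RT, beads 20 min dark.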
# JMJD2A Tudor inh: inhibitors of human JMJD2A Tudor domain | O75164 | AlphaScreen JMJD2A-Tudor / H3K4me3 peptide binding | Potency, µM (highest dose often 114 µM), for inactives: top-dose activity change, negative = inhibition, usual class: inhibitors | 390,000 compounds, 4.4% hits | AID 504339; also: % is scaled to controls: 0 for no effect and ±100 for the full control effect; nearly all actives have a fitted effect of over 50% in size
# PLK1 PBD inh: PLK1 (human) polo-box domain binding inhibition. P53350. Plk1 PBD binding of FITC phosphopeptide, fluorescence polarization. Potency, µM, without a hit: max response, negative = inhibition, most hits filed as inhibitors. 360,000 compounds, 2.8% hits; also: series mostly up to about 57 µM; % is scaled to controls: 0 for no effect and ±100 for the full control effect; nearly all actives have a fitted effect of over 65% in size
# Target sequence (P53350 whole entry, looked up, the tested form may be a part): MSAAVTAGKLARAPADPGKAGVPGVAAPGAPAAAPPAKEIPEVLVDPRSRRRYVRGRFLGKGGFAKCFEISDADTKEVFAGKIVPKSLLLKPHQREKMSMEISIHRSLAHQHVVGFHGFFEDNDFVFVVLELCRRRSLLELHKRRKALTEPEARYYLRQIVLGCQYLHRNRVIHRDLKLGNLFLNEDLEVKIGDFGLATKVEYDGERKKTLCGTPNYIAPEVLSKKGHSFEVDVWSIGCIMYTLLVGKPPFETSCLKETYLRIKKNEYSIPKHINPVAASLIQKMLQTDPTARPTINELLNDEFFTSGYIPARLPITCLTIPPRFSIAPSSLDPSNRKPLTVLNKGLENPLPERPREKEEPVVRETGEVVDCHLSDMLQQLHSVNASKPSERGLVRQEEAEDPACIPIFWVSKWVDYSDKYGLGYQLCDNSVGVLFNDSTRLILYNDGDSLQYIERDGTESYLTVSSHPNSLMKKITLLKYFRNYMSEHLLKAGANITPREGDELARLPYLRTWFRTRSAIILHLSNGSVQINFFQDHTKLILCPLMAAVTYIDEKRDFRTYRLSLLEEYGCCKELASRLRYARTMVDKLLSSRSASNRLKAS
# ALOX12 inh: inhibitors of human 12S-lipoxygenase ALOX12; purified 12hLO, xylenol orange hydroperoxide absorbance; Potency, µM (titrated, usually from 108 µM), without a hit: at the highest dose activity change, negative = inhibition, usual class: inhibitors; 580,000 compounds, 1.1% hits; AID 1671190; also: % is scaled to controls: 0 for no effect and ±100 for the full control effect
#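 Hydroperoxide product was detected by ferrous iron/xylenol orange as the 573 to 405 nm absorbance ratio. Arachidonic acid at 40 uM (final) was turned over for 30 min at room temperature by 150 nM human 12hLO, pH 7.0 Hepes buffer, after 15 min compound preincubation.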
# G9a block: G9a (human) methyltransferase inhibition; AID 504332; Q96KQ7; G9a H3K9 monomethylation, AlphaScreen, 2 h; 350,000 compounds, 8.8% hits; Potency, µM (top dose mostly 102 µM), for the others: at the top dose activity, negative = inhibition, most hits filed as inhibitors; also: % is scaled to controls: 0 for no effect and ±100 for the full control effect; nearly all actives have a fitted effect of over 75% in size
#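 Quantitative HTS format: methyltransferase activity on a biotin-tagged H3K9 peptide is measured by AlphaScreen, using a rabbit anti-monomethyl-H3K9 antibody with streptavidin donor and anti-IgG acceptor beads. Final levels are 20 nM enzyme, 500 nM peptide, 20 uM SAM; 2 h RT.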
# HP1b binding inh: inhibitors of HP1-beta chromodomain binding to methylated histone tails; P83916; AlphaScreen HP1-beta / biotin-H3K9me3 peptide binding; Potency, µM (top dose mostly 114 µM), for the others: at the top dose activity change, negative = inhibition, actives largely listed as inhibitors; 390,000 compounds, 0.56% hits; AID 540317; also: nearly all actives have a fitted effect of over 70% in size
#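 HP1-beta protein (50 nM final) preincubated 30 min at room temperature with biotinylated H3(1-18)K9me3 peptide (50 nM) in PBS pH 7.4, 0.01% Tween-20, then compound added for 30 min. AlphaScreen streptavidin donor/nickel chelate acceptor beads (10 ug/mL final), 30 min dark, luminescence read.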
# * marks the source's active call; other numbers are inactive results; i = inactive; ? = inconclusive; nt = no result shown; ! = not active in a repeat; [ ] = another dose, or the depositor's remark. Shown are actives, neighbours in structure and some others; about 9% of the full set was active somewhere. Calls follow the shape of the dose curve; as a rule, active = well fitted curve in the direction sought with a large enough effect; inconclusive = small, poorly fitted or top-dose-only effect, or another doubt; inactive = no such curve, though single readings can be large; an effect the other way counts as inactive or inconclusive. Potency is read from the fitted curve at half-maximal effect.
SMILES,BAZ2B inh,JMJD2A Tudor inh,PLK1 PBD inh,ALOX12 inh,G9a block,HP1b binding inh
CCN(CC)c1ccc(NC(=O)CCN2C(=O)c3ccccc3S2(=O)=O)c(C)c1,13%,-20%,-4%,-3%,8.9µM*,-4%
COCCNC(=O)c1onc(CSc2cccc(OC)c2)c1C(=O)NCCOC,-3%,-20%,-24%,19%,-1%[12.7 µM],43%
CCN(CC)CCOC(=O)c1ccc(N/C=C(/C#N)c2nc(-c3cccc(OC)c3)cs2)cc1,?,-11%,-10%,137%,28µM*,11%
CC(Nc1cccc([N+](=O)[O-])c1)C(=O)Nc1ccc(S(=O)(=O)N2CCCC2)cc1 (stereo not given),-9%,-32%,-1%,-4%,50µM*,3%
Cn1c(SCC(=O)N2CCCc3ccccc32)nnc1-c1c[nH]c2ccccc12,-1%,-2%,2%,-9%,24%[59 µM],27%
O=C(O)c1cccc2c(Br)cccc12,nt,nt,nt,13%,nt,nt
Cc1ccc(NCc2nc3ccccc3n2C)c(C)c1,?,?,0%,0%,?,-12%
CCCCCCCCS(=O)CCCCC(=O)O (stereo not given),nt,nt,nt,22%,nt,nt
Nc1nc(SCC(=O)Nc2cccc(Oc3ccccc3)c2)n[nH]1,-30%,-20%,-20%,-9%,16µM*,12%
CCOc1ccccc1Nc1nnc(SCc2nnc(-c3cc(OC)c(OC)c(OC)c3)o2)s1,-30%,-23%,-6%,-10%,-20%[59 µM],7%
CC(=O)Cn1cnc2c(sc3nc(C)cc(C)c32)c1=O,-15%,-13%,-7%,?,2%,25%
Cc1ccc(S(=O)(=O)NN2C(=O)/C(=C/c3ccc(F)cc3)SC2=S)cc1,-27%,-19%,?,-14%,-8%,12%
COc1ccc(N(C(=O)C(C)C)S(=O)(=O)c2cccs2)cc1,0%,-23%,0%,16%,18%,15%
Cc1c(C(=O)c2ccc(N(C)C)cc2)c2ccccn2c1CCC#N,?,?,-4%,?,45µM*,?
CCCSc1ncc(Cl)c(C(=O)N2CCN(c3ccc(OC)cc3)CC2)n1,35µM*,?,nt,-27%,10µM*,-11%
COc1ccc(NC(=O)/C(C#N)=C/c2ccc(Br)o2)cc1,50µM*,?,-16%,?,-43%[12.7 µM],0%
CC(C)c1nncn1C1CCN(S(=O)(=O)c2cccc(Cl)c2)CC1,nt,nt,nt,13%,nt,nt
Cc1cccc(NS(=O)(=O)c2cccc(C(=O)OCC(=O)c3ccc[nH]3)c2)c1,nt,nt,nt,2%,nt,nt
CCOC(=O)c1sc(NC(=O)CN2CCN(c3ccc(OC)cc3)CC2)nc1C,35µM*,56µM*,-16%,-2%,40µM*,?
COc1ccc(-n2c(SCC(=O)NCc3ccco3)nc3sc4c(c3c2=O)CCN(C)C4)cc1,-29%,-24%,?,34%,79µM*,-2%
Cc1ccc(-c2ccc(CCC(=O)O)n2-c2cccc(C(=O)O)c2)cc1,-12%,-26%,-9%,0%,45µM*,10%
CN(Cc1nc2ccccc2o1)Cc1ccc(Cl)cc1Cl,nt,nt,nt,31%,nt,nt
COc1ccc(C2=Nn3c(nnc3-c3ccncc3)SC2)cc1OC,?,-21%,?,?,?,4%
O=C(O)c1ccccc1SC1CC(=O)N(c2ccccc2)C1=O (stereo not given),-20%,?,-11%,-9%,?,18%
COC(=O)CCS(=O)(=O)c1cc(Cl)ccc1Cl,4%,-11%,-4%,-7%,21%,36%
SMILES,BAZ2B inh,JMJD2A Tudor inh,PLK1 PBD inh,ALOX12 inh,G9a block,HP1b binding inh
O=C(COC(=O)c1ccc(O)cc1)NC1CCCC1,14%,-16%,-11%,4%,22%,67%
CCc1c(C)nc2c(C#N)c[nH]n2c1=O,-17%,-13%,-3%,1%,16%[2.33 µM],18%
O=C1NC[C@@H]2CCCN2C1=O,nt,nt,nt,3%,nt,nt
Cc1cc(C)nc(SCC(=O)NN=C2CCCC2)n1,-19%,18µM*,6.7µM*,13%,12%[59 µM],?
C=CCn1cccc(C(=O)Nc2cc(OC)c(OC)c(OC)c2)c1=O,-10%,32µM*,21µM*,-3%,-5%,-11%
CC1(c2ccccc2)CC(C)(C)N2C(=O)/C(=C3\SC(=S)NC3=O)c3cccc1c32 (stereo not given),?,28µM*,24µM*,-14%,?,14µM*
CCCOc1cc(N(CC)CC)ccc1/C=C(/C#N)c1nc2ccc(C)cc2[nH]1,?,-29%,20%,?,20µM*,1%
COC(=O)c1ccccc1NC(=O)C1CCCN(c2nnc(C)c3c(C)n(-c4ccccc4)nc23)C1 (stereo not given),79µM*,-3%,nt,2%,?,41%
COc1ccc(C(=O)COC(=O)C(Cc2c[nH]c3ccccc23)NC(=O)c2ccc(C(C)(C)C)cc2)cc1 (stereo not given),-21%,-31%,nt,-12%,-54%[59 µM],20%
CC(C)[C@H](NC(=O)[C@@H]1Cc2ccccc2CN1C(=O)OC(C)(C)C)C(=O)NC1CCCC1,-17%,-33%,3%,-4%,36%,3%
COc1ccc(OC)c(-c2csc(NC(=O)CN3C(=O)C4CCCCC4C3=O)n2)c1 (stereo not given),?,?,-7%,-21%,50µM*,?
CCC[n+]1c(C)sc2c3c(ccc21)CCCC3,-23%,45µM*,?,nt,50µM*,40µM*
CS(=O)(=O)Nc1cccc(-c2cncnc2-n2ccnc2)c1,nt,nt,nt,?,-3%[0.501 µM],nt
Cc1ccc(-c2c[nH]c(=S)n2-c2ccccc2)cc1,?,?,-19%,?,0.71µM*,-14%
C=CCn1c(COc2ccc(Cl)cc2)nnc1SCC(=O)NCC(=O)OCC,-26%,-19%,-5%,-6%,28µM*,24%
CCOc1cc2[nH]c(=S)n(CCN3CCC(C)CC3)c(=O)c2cc1OCC,-1%,-18%,-9%,7%,18%[0.501 µM],34%
Cc1ccc(-c2ccc(/C=N/NC(N)=S)o2)cc1,-28%,-35%,6µM*,45µM*,8.9µM*,?
COC(=O)c1cc2oc(C)cc2n1CC(=O)N1CCCc2ccccc21,89µM*,?,-22%,?,?,-20%
CN(C)CCCNC(=O)c1ccccn1,-5%,-16%,-8%,-4%,8%,7%
CC(C)(C)C1CCC(=NNC(=S)Nc2cccnc2)CC1 (stereo not given),?,?,-2%,-14%,10µM*,18%
CCOC(=O)c1nn(-c2ccccc2)c(=O)c2c(N)sc(C)c12,?,nt,nt,nt,-38%[12.7 µM],nt
O=c1c2cc3c(cc2[nH]c(=S)n1CCN1CCOCC1)OCO3,?,35µM*,-1%,0%,?,22%
